The record followed here is PubChem BioAssay.

For this experiment, the target named is Streptavidin (Streptomyces avidinii) (UniProt P22629). Put plainly: compounds binding control protein streptavidin – biophysical, small-molecule microarray, 635/667 nm fluorescence, artefact control for SMM compound annotation, primary screen (AID 1147).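 Note: signal reflects streptavidin binding to arrayed compounds as a control protein.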 The note with it: higher = more signal.
Chain of Streptavidin (Streptomyces avidinii) (P22629 whole entry, looked up): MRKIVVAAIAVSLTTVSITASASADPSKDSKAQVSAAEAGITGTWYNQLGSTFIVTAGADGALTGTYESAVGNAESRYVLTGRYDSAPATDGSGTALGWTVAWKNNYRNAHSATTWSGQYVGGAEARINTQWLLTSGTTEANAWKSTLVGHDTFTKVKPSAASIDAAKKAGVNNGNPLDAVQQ
Regarding `CO[C@H]1COC(=O)[C@H](C)COC(=O)[C@H](C)NC(=O)CC=C[C@H]1C`, the composite z-score was -0.237. `COC(=O)[C@H](C)NC(=O)CCC1CC(OC(=O)NCc2ccc3c(c2)OCO3)CC2(CCCC(COC(=O)NCCCN3CCCC3=O)O2)O1` (stereo partly specified) came in with a composite z-score of 0.53. In turn, `COc1ccc(COC(=O)NN=C2C[C@@H](O)[C@@H](O)[C@@H]3[C@@H]4C(=O)N(C[C@@H]5CCCO5)C(=O)[C@@H]4CC[C@@H]23)cc1` showed a composite z-score of 0.662. The same measure for `COc1ccc(COC(=O)NN=C2C[C@@H](O)[C@@H](O)[C@@H]3[C@@H]4C(=O)N(C(C)(C)C)C(=O)[C@@H]4CC[C@@H]23)cc1`: 0.244. In turn, `CCOC(=O)[C@H](CC(C)C)NC(=O)CCC1CC(OC(=O)NCc2ccc3c(c2)OCO3)CC2(CCCC(COC(=O)NCc3ccccc3)O2)O1` (stereo partly specified) gave a composite z-score of 0.324. The same measure for `CC(C)[C@H](NC(=O)OC(C)(C)C)[C@@H](O)CC(=O)C(C)(C)C`: 0.247.
